# Assay results from PubChem BioAssay (NCI).
# This is part of a sample that, as a whole, favours compounds with a hit. Of some 79,000 tested, about 15% had one in any assay. Unmarked numbers belong to inactive results. Rule as the data show it: active = growth inhibition above about 70%; inactive = the rest.
# Experiment: NCI Yeast Anticancer Drug Screen. Data for the mec2-1 strain (AID 157)
# Conditions: S. cerevisiae mec2-1 strain, at 50.0 µM, hits give high values
# Method in brief: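 Test agents were screened against the mec2-1 yeast strain, with defined DNA repair or cell cycle alteration. Growth was scored as inhibition against vehicle-only controls.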
row,Compound,growth inhibition
1,COc1ccc2ccccc2c1/C=N/N1CCCCC1,19.6%
2,O=c1oc(-c2ccccc2)nc2cc(Cl)ccc12,0.25%
3,COc1cc(/C=C2\CN(C)C(=O)C2=O)ccc1O,-27.2%
4,CCOC(=O)CC(=O)c1ccc(C)cc1,-3.45%
5,Cc1ccccc1CC1c2[nH]c3ccccc3c2CCN1C (stereo not drawn),-50.5%
6,NC(=O)c1ccccc1OCC(O)CO (stereo not drawn),-24.4%
7,CCOC(=O)CCc1ccc(O)c(O)c1,1.85%
8,CC(CN1CCCC1)C(O)(Cc1ccccc1)c1ccccc1 (stereo not drawn),-2.7%
9,Cc1cccc(C2NC(=O)c3ccccc3N2)c1 (stereo not drawn),-15.8%
10,O=[N+]([O-])c1cccc(S(=O)(=O)OCCOc2ccccc2)c1,4.15%
11,CCOC(=O)c1c(N)sc2c1CCN(Cc1ccccc1)C2,17.8%
12,CS(=O)(=O)c1ccc(NN)c([N+](=O)[O-])c1 (tested in a mixture with another compound),-46.8%
13,Cc1ccc(CNc2cccc([N+](=O)[O-])c2)cc1,-13.6%
14,Cc1cccc(NNC(=S)Nc2ccccc2)c1,-14.8%
15,ClCCOC(OCCCl)OCCCl,-28.3%
16,N#C/C(=C1C=C/C(=N/O)C(Br)=C/1)c1ccccc1,13.2%
17,O=C1c2ccccc2C(=O)N1/N=C/c1ccc2c(c1)OCO2,10.2%
18,COc1ccc(-c2coc3ccc4ccccc4c3c2=O)cc1OC,-15.1%
